Dicer inh: human Dicer pre-microRNA cleavage inhibition | Q9UPY3 | cat-ELCCA pre-miR-21 Dicer processing, chemiluminescence; active compounds read high | z-score at 25 µM | 47,000 compounds, 6% hits; in the data active = z-score above about 3, passing the limit was not always enough;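 note: higher signal means more uncleaved substrate so more Dicer inhibition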
Target sequence (Q9UPY3 whole entry, looked up): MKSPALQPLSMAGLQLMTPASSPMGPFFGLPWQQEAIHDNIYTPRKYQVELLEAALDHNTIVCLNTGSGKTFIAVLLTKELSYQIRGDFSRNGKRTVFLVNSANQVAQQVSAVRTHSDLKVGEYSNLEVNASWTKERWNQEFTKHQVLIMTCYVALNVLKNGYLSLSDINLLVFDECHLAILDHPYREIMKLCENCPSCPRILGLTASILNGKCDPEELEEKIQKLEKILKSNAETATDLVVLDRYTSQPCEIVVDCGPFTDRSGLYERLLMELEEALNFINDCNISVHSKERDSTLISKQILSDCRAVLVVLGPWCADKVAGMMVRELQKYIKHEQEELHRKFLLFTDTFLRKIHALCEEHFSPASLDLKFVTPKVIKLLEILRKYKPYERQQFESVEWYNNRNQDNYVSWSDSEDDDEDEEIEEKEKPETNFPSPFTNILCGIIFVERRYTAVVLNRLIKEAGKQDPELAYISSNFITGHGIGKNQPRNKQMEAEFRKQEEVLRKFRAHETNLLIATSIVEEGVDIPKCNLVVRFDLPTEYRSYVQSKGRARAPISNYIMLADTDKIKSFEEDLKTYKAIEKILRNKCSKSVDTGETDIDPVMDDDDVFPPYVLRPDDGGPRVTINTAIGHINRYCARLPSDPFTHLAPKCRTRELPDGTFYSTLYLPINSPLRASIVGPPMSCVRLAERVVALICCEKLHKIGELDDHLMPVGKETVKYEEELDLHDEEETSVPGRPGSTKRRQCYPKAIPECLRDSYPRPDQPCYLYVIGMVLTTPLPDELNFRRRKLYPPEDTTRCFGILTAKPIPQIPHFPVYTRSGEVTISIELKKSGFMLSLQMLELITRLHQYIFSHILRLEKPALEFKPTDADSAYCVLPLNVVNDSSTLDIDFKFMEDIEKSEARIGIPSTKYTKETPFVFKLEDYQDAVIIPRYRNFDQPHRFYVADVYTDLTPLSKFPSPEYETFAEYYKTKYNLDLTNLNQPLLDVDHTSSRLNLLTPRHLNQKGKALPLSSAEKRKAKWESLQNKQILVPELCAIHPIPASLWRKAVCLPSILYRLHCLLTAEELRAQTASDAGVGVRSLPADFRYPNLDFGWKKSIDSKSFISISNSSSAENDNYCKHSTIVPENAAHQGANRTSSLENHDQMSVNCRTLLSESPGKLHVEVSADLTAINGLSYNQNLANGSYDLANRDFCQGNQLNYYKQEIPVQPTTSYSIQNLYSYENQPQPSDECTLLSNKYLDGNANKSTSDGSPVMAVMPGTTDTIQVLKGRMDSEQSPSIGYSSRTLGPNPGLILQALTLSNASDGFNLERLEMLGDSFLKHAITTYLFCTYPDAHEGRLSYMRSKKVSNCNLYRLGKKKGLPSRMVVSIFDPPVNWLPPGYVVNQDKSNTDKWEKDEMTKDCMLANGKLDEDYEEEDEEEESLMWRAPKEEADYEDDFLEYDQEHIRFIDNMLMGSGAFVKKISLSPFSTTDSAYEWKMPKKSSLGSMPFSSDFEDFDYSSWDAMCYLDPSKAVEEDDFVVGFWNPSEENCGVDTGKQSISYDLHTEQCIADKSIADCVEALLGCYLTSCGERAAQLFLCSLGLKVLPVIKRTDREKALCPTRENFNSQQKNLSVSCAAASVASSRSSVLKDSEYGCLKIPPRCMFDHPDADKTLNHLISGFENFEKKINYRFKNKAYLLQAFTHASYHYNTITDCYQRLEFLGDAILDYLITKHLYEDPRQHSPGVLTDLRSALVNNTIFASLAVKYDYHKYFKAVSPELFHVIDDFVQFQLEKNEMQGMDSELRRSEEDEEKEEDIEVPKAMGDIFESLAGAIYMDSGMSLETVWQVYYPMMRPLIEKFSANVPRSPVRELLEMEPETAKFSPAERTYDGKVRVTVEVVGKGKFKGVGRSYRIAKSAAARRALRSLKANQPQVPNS
Large screens that a line does not name were inactive. The sample as a whole holds a higher share of hits than the screen did.

COc1cc2c(cc1OC)C(C)N(C(=O)CC(C)(C)CC(=O)O)CC2 (centres undefined)	none
Cc1ccccc1C1Nc2ccccc2NC2=C1C(=O)CC(c1ccccc1)C2 (centres undefined)	none
Clc1ccc2sc(Sc3ccccc3)nc2c1	none
Fc1ccc(/C=N/Nc2nc(-c3ccccc3)cs2)cc1	Dicer inh 6.8
O=C1c2ccccc2-c2cccc(C(=O)N3CCCCC3)c21	none
Nc1ccccc1Sc1nc2cc(Cl)ccc2s1	none
OCC1(CO)CSC(=NCc2ccc(F)cc2)N1	none
COc1ccc(CS/C(N)=N/N)cc1	none
CN(C)c1ccc(Oc2ccc3c(c2)CCC2C3CCC3(C)C(=O)CCC23)cc1 (centres undefined)	none
CCOC(=O)c1c(NC(C)=O)sc(C(=O)CC)c1C	Dicer inh 6.1
O=C1C2SCCN2C(=S)N1c1cccc(C(F)(F)F)c1 (centres undefined)	none
C=CCNc1nc(-c2ccccc2)cs1	none
COc1ccc(C2CC(=O)C3=C(C2)Nc2ccccc2NC3c2ccc(OC(C)=O)cc2)cc1OC (centres undefined)	none
Cc1ccc(C(=O)CSc2nnc3c(n2)[nH]c2ccccc23)cc1	none
CS/C(NCc1ccco1)=C(/C#N)S(=O)(=O)c1ccc(Cl)cc1	none
NNC(=O)CNc1cccc([N+](=O)[O-])c1	none
COc1ccc(OCCCC(=O)Nc2nc3ccc(S(C)(=O)=O)cc3s2)cc1	none
COc1cc(C2C(C(=O)OCC3CCCO3)=C(C)NC3=C2C(=O)CC(C)(C)C3)cc(Cl)c1O (centres undefined)	none
CC1(C)OC(=O)C(=CNc2ccc(Cl)cn2)C(=O)O1	none
CC(C)(C)c1ccc(N2C(=N)SCC2=O)cc1	none
Cc1ccc(-c2nnc(Nc3ccc(O)cc3)c3ccccc23)cc1S(=O)(=O)N(C)C	none
CCCCOC(=O)COc1ccc2oc(-c3ccc(OC)cc3)cc(=O)c2c1	none
Cc1ccc2oc(-c3cccc(N)c3C)nc2c1	none
COc1ccc(/C=C2\CN(C)C/C(=C\c3ccc(OC)cc3)C2=O)cc1	none
C=C(C)Cn1c(CN2CCOCC2)nc2c1c(=O)[nH]c(=O)n2C	none
COc1cc(CN2CCN(Cc3ccc(OC)cc3OC)CC2)cc(OC)c1	none
O=C(c1nn2c(c1Cl)NC(c1ccc(Br)cc1)CC2C(F)(F)F)N1CCCCC1 (centres undefined)	none
Cc1cccc(NC(NC(=O)c2cccnc2)(C(F)(F)F)C(F)(F)F)n1	none
CCOC(=O)N1CCc2c(sc3ncn(CC(C)=O)c(=O)c23)C1	none
CCCCCCC(=O)c1ccc(Br)cc1	none
COc1cc(C2SCCS2)cc(Br)c1Oc1ccc([N+](=O)[O-])cn1	none
CCNc1nc(-c2ccccc2)cs1	Dicer inh 3.3
Cc1ccc(-n2nc(C)c3c(C(F)(F)F)cc(-c4ccco4)nc32)cc1	none
CCOC(=O)CCc1c(C)c(C#N)c2nc3ccccc3n2c1N1CCN(C)CC1	none
CC(=O)Nc1ccc(S(=O)(=O)Nc2ccc(-c3csc(C)n3)cc2)cc1Cl	none
CC1=C(C#N)C(c2cc3c(cc2Br)OCO3)C2=C(CC(c3ccc(Cl)cc3)CC2=O)N1 (centres undefined)	none
Cc1cc(C)cc(OC(=O)c2ccc(Cl)c(Cl)c2)c1	none
O=S(=O)(NCc1ccccc1)c1cccc(S(=O)(=O)c2ccc(Br)cc2)c1	none
CN(C)Cc1c(O)ccc2ccccc12	Dicer inh 5.3
C=CCN/C(SC)=C(\C#N)S(=O)(=O)c1ccc(Cl)cc1	none
Cn1nnnc1SCC(=O)Nc1ccc(Br)cc1	none
COc1ccc(-c2nnc(Nc3cccc(O)c3)c3ccccc23)cc1	Dicer inh 3.9
N#Cc1c(N2C(=O)C3CC=C(Cl)CC3C2=O)sc2c1CCCC2 (centres undefined)	none
Cc1cc(SCC(=O)O)nc(N)n1	none
CCN1CCN(C2=NS(=O)(=O)c3ccccc32)CC1	none
Cc1nn(C)c(C)c1NC(=O)CCSc1nc(-c2ccco2)cc(C(F)(F)F)n1	Dicer inh 3
Cc1[nH]nc2c1C(c1ccc(OCc3ccccc3)cc1)C(C#N)=C(N)O2 (centres undefined)	none
Cc1nnc(SCC(=O)Nc2sc3c(c2C#N)CCCC3)s1	Dicer inh 3.4
CCc1nc(S(C)(=O)=O)c(C#N)cc1C	none
CSc1cccc(-n2c(C(C)(C)C)cs/c2=N/c2ccccn2)c1	none
Cn1c(=O)c2c(nc(NCCCO)n2Cc2ccccc2Cl)n(C)c1=O	none
O=C(Nc1ccccc1)Nc1ccc2ncccc2c1	none
CCOC(=O)NC(=S)Nc1ccc(C(C)(C)C)cc1	Dicer inh 5.1
O=C1c2ccccc2C(=O)N1CN1CCSCC1	none
S=C(N/N=C\c1cccc2ccccc12)Nc1cccc(Cl)c1Cl	Dicer inh 3.8
NC(=O)CN1C(C(=O)c2ccccc2)=C(N2CCOCC2)c2ccccc2S1(=O)=O	none
CCCCc1nc2sc3c(NCCN4CCOCC4)ncnc3c2c2c1COC(C)(C)C2	none
COC(=O)c1sc(N2C(=O)c3oc4ccccc4c(=O)c3C2c2ccco2)nc1C (centres undefined)	none
Cc1nc(Nc2nc3ccccc3s2)[nH]c(=O)c1Cc1ccccc1	none
O=C(CN1C(=O)c2cccc3cccc(c23)C1=O)N1CCOCC1	none
COc1cccc(-n2c(N)c(C#N)c3nc4ccccc4nc32)c1	none
O=[N+]([O-])c1ccc2c3c(ccc(Br)c13)CC2	Dicer inh 3.3
Cc1[nH]nc(Nc2ccc(C(C)C)cc2)c1[N+](=O)[O-]	none
CC(C)(C)c1ccc(NC(=O)Nc2sccc2-n2cccc2)cc1	Dicer inh 6.4
O=C(Nc1cccc(C(F)(F)F)c1)Nc1cc(C2CC2)nn1-c1ccccc1	none
CN(C)C=NC(=S)c1sccc1COc1ccc(Cl)cc1	none
Cc1ccc(C(=O)c2cc(O)c(O)c([N+](=O)[O-])c2)cc1	Dicer inh 8.4
O=C(O)c1cccc2c1-c1ccccc1C2	none
CCCCCCSC1=C(C#N)C(=O)NC(CO)S1 (centres undefined)	none
Cc1c(NC(=O)c2cc3ccccc3c(=O)s2)c(=O)n(-c2ccccc2)n1C	none
O=C(O)c1ccc(Nc2ncnc3ccc(Br)cc23)cc1	Dicer inh 4.9
O=C1c2ccccc2-c2ccc(C(=O)N3CCOCC3)cc21	Dicer inh 4.1
Cc1c(Cl)cccc1NC(=S)NN(C)C	none
CC(NCC(O)Cn1c2ccccc2c2ccccc21)C(=O)O (centres undefined)	none
CC1(C)CCc2cc(CN3CCN(Cc4ccccc4)CC3)ccc2O1	none
CCn1c(/C=C/c2ccc3c(c2)OCO3)nc2ccccc2c1=O	Dicer inh 5.12
COc1ccc(O)c(C2=NN3C(C2)c2cccc(OC)c2OC3c2ccc(OC)c(O)c2)c1 (centres undefined)	none
CCCC(C(=O)O)N1C(=O)NC2NC(=O)NC21 (centres undefined)	Dicer inh 3.4
Cn1c(-c2ccc3nc(-c4ccc(N)cc4)[nH]c3c2)nc2cc(N)ccc21	Dicer inh 5.7
CC(CN1CCN(Cc2ccccc2)CC1)N(C(=O)C1CCC1)c1ccccn1 (centres undefined)	none
CSc1sc(C#N)c2c1/C(=N/OC(=O)c1ccccc1Cl)CCC2	none
NC(CCc1ccc(F)cc1)c1ccc2c(c1)OCCO2 (centres undefined)	none
CC(C)(C)c1cc2nc(C(F)(F)F)cc(N/N=C/c3ccc(C(F)(F)F)cc3)n2n1	none
CC(=O)c1ccc(SC(C)C)c([N+](=O)[O-])c1	none

Compound activity (PubChem)
